Screening data: PubChem BioAssay, Broad Institute
FGF22 binding – binders of human FGF22 protein, primary screen, FGF22 synaptogenesis inhibitor project, biophysical, thermal shift, single point | 1.5% of 340,000 active | activity (Tm shift, normalised), % at 9.99 µM | recombinant FGF22 thermal shift, SYPRO orange fluorescence; percent of sucrose octasulfate shift, DMSO zero | Fibroblast growth factor 22 (Homo sapiens), Q9HCT0 | AID 651658, 2012;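 active = mean Tm shift, scaled 0 neutral to 100 positive control, at about 1.3% or above, every replicate too, limit read from the data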
Target sequence (Q9HCT0 whole entry, looked up): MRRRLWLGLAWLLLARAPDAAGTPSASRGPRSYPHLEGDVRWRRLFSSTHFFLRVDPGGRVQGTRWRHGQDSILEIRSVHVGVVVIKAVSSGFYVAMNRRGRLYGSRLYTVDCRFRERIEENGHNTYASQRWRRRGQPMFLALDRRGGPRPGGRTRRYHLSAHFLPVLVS
Vif imaging – HIV Vif self-association inhibitors, primary screen, imaging, HEK293T, single point; AID 602346, 2012; inhibition, % at 7.49 µM; 0.35% of 340,000 active; HEK293T cells, Vif self-association by quenched fluorescence, 24 h; in the data active = inhibition above about 50%, passing the limit was not always enough
CFTR F508del cor – F508del CFTR correction, initial screen, CFBE line, single point. activity (quench increase), % at 7.58 µM. CFBE cells, YFP halide quenching; stimulated with forskolin plus potentiator P3; % fluorescence drop versus neutral controls. AID 720511, 2013. 0.36% of 350,000 active;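 active = mean added fluorescence quench of at least 8% versus neutral control, with both replicates also reaching 8%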;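 note: cells transiently co-express mutant CFTR-F508del with the halide-sensitive YFP; corrector assay measuring rescue of mutant channel to the surface after 24 h compound exposure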
An asterisk follows results filed as active; nt = no result given; ! = not active in a repeat. In the library only some 1.7% were active in any assay of this set; here they are far more common.

SMILES | FGF22 binding | Vif imaging | CFTR F508del cor
CCN(CC)C(=O)c1cccc(-c2csc(C(O)c3ccco3)n2)c1 (stereo not drawn) | -0.1 | 13.4 | -1.6
CCOc1ccc(-c2cc(C(=O)N3CCN(c4ccccn4)CC3)c3ccccc3n2)cc1 | 0.3 | -1.8 | 11.6*
Cc1ccc(NC(=O)C(=O)NCC2CCCN2S(=O)(=O)c2cccs2)cc1C (stereo not drawn) | 0.1 | -17.0 | 2.9
C=CCN1C(=O)C(CC(=O)Nc2ccc(OCC)cc2)N(Cc2ccccn2)C1=S (stereo not drawn) | 1.1 | 6.2 | 0.9
Cc1ccc(S(=O)(=O)N2CCOCC2)cc1NC(=O)CSc1ncccn1 | -0.4 | 0.4 | 1.1
COc1cc(NC(=O)COC(=O)C=C(C)C)c(C)cc1[N+](=O)[O-] | 43.8* | -4.0 | -2.1
CC1=NNC(=O)C1CC(=O)N/N=C(/C)c1cccc([N+](=O)[O-])c1 (stereo not drawn) | 0.3 | 2.2 | -0.9
Cc1ccc(S(=O)(=O)NCC(=O)OCC(=O)NCc2ccc3c(c2)OCO3)cc1 | 0.1 | 13.6 | -1.8
O=C(Nc1ccc(Cl)c(S(=O)(=O)N2CCOCC2)c1)c1n[nH]c(=O)c2ccccc12 | -0.2 | 9.7 | -1.2
Cc1ccc(CNC(=O)[C@H]2O[C@@H](n3cnc4c(N)ncnc43)[C@H](O)[C@@H]2O)o1 | -0.3 | 24.5 | 3.3
Nc1cccc(-c2cn3cccnc3n2)c1 | 42.9* | 1.6 | -2.2
O=C(NCCCN1CCOCC1)c1cc(Cl)ccc1Cl | 0.0 | -3.8 | -3.8
CC1(C)CC(NC(=O)Cc2ccc(Cl)cc2)CC(C)(C)N1 | -0.1 | -0.8 | -4.0
CCc1ccc(NC(=O)CSc2nc3ccccc3c(=O)n2CCCC(=O)NCCCN2CCOCC2)cc1 | 43.1* | -8.2 | 3.4
CCCN1[C@@H]2c3ccc(-c4ccncc4)c(=O)n3C[C@H]1[C@H](CO)[C@H]2C(=O)N1CCCCC1 | -0.2 | nt | -1.0
Cc1noc(C)c1NC(=O)Nc1cccc2c1O[C@@H](CN(C)C(=O)Nc1c(C)noc1C)[C@H](C)CN([C@@H](C)CO)C2=O | 0.0 | nt | 2.1
O=C(Nc1cccc(-c2cn3cccnc3n2)c1)c1ccc(Br)o1 | nt | 81.1* | nt
COc1cccc(S(=O)(=O)N2C[C@@H]3N[C@H](C2)C3c2ccc(-c3ccccc3F)cc2)c1 (stereo partly drawn) | -0.1 | nt | 10.0*!
C[C@H]1CCCCO[C@@H](CN(C)C(=O)Cc2ccccc2)[C@@H](C)CN([C@@H](C)CO)C(=O)c2cc(NC(=O)Cc3ccccc3)ccc2O1 | 0.2 | nt | -1.1
O=C(Nc1cccc(F)c1)N1C[C@H]2[C@@H](c3ccccc31)[C@@H](CO)N2C(=O)c1cccnc1 | 0.7 | nt | -3.3
CC(C)NC(=O)N1[C@H](CO)[C@@H]2c3ccccc3N(C(=O)c3ccncc3)C[C@@H]21 | -0.9 | nt | -2.1
O=C(C[C@@H]1C=C[C@@H](NC(=O)C2CCC2)[C@@H](CO)O1)NCCCN1CCOCC1 | 0.3 | nt | 1.7
Clc1ccc(-c2noc(CN(Cc3ccccn3)CC3CCCO3)n2)cc1 (stereo not drawn) | 43.4* | 30.1 | -3.1
COCCNC(=O)C[C@@H]1CC[C@@H](NC(=O)NC2CCCC2)[C@@H](CO)O1 | 0.3 | nt | 0.0
CCOC(=O)C1=C(C)NC(=S)NC1c1ccc(C)s1 (stereo not drawn) | -0.1 | 6.2 | 4.2
SMILES | FGF22 binding | Vif imaging | CFTR F508del cor
CCCC#Cc1ccc2c(c1)O[C@@H](CN(C)Cc1ccncc1)[C@@H](C)CN([C@H](C)CO)S2(=O)=O | -0.3 | nt | 2.5
COc1ccc(NC(=O)Nc2ccc3c(c2)C(=O)N([C@@H](C)CO)C[C@@H](C)[C@@H](CN(C)S(=O)(=O)c2ccccc2)O3)cc1 | 0.0 | nt | 0.3
COC(c1ccccc1)c1nnc(CCC(=O)N(C)C(C2CC2)C2CC2)o1 (stereo not drawn) | 43.9* | -0.2 | -1.3
CCCN1C(=O)/C(=C/c2ccc(N3CCOCC3)cc2)NC1=S | -0.1 | -0.8 | -2.8
O=C(CSc1nnc(CNc2ccc(F)cc2)o1)c1ccccc1 | -0.2 | 62.2* | 3.2
COc1ccccc1NC(=O)N1CCCCN2[C@@H](CO)[C@@H](c3ccc(C#CC4CC4)cc3)[C@@H]2C1 | -0.2 | nt | 0.1
Cc1ccc(-c2cc(C(=O)Nc3ccc(S(=O)(=O)Nc4onc(C)c4C)cc3)c3ccccc3n2)cc1 | 1.7* | 5.1 | -0.9
O=C(Cc1ccccc1)N/N=C/C=C/c1ccccc1[N+](=O)[O-] | -0.2 | -6.9 | 1.6
C[C@H](CO)N1C[C@H](C)[C@H](CN(C)CC2CCCCC2)Oc2ccc(NC(=O)c3ccncc3)cc2CC1=O | -0.1 | nt | 0.5
Cc1noc(C)c1NC(=O)N(C)C[C@H]1OCCCC[C@@H](C)Oc2ccc(NS(=O)(=O)c3cn(C)cn3)cc2C(=O)N([C@H](C)CO)C[C@@H]1C | -0.2 | nt | -1.9
COc1ccc(C(=O)NCc2nnc(SCC(=O)N3CCC(C)CC3)o2)cc1 | 44.3* | 1.6 | 0.1
COc1ccc(/C=C/c2c([N+](=O)[O-])c(=O)n(C)c(=O)n2C)cc1 | 43.0* | -6.3 | 0.5
CSc1nc2ccccc2n1Cc1cccc(F)c1 | nt | 3.5 | nt
C[C@@H]1CN([C@H](C)CO)C(=O)c2cc(-c3cccc(F)c3)cnc2O[C@@H]1CN(C)Cc1ccccn1 | -0.1 | nt | 0.2
NC(=O)NCC#Cc1ccc2c(c1)[C@]1(C(=O)N2)[C@H](C(=O)O)[C@H]2C(=O)O[C@H](c3ccccc3)[C@H](c3ccccc3)N2[C@@H]1c1ccc(OCCO)cc1 | 0.7 | nt | 0.0
CCC(=O)N1CCc2cc(Br)cc(S(=O)(=O)N(C)c3ccc(OC)cc3OC)c21 | 43.1* | 11.3 | 3.1
C1CCN(C2CCN(c3nc4nonc4nc3N3CCSCC3)CC2)C1 | 43.2* | 5.3 | -3.4
CCN1CCN(c2cc(C)c3cc(NC(=O)c4ccc(OC)c(OC)c4)ccc3n2)CC1 | 0.1 | -8.5 | 13.4*
COc1cc(C(=S)N2CCOCC2)ccc1OC(=O)c1ccccc1 | -0.2 | -0.4 | -0.8
O=C(O)C(=Cc1ccncc1)c1cccc2ccccc12 | 43.3* | 21.6 | -1.1
Cc1ccc(S(=O)(=O)N2CCOCC2)cc1NC(=O)CSc1nnc2n1CCCCC2 | -0.2 | 0.3 | 3.9
CC(=O)NC[C@H]1[C@@H](c2ccccc2)[C@@H](CO)N1C(=O)Cc1ccncc1 | nt | nt | 0.4
O=C(CN1CCN(S(=O)(=O)c2ccc(Cl)c(Cl)c2)CC1)N1CCCC1 | -0.1 | 13.9 | 10.7*
CCC(=O)N1[C@@H]2Cn3c(ccc(/C=C/c4ccccc4)c3=O)[C@H]1[C@@H](C(=O)N(C)C)[C@@H]2CO | 0.0 | nt | 1.4
CCC(=O)N1[C@H](C(=O)NCCCN(C)C)[C@@H](CO)[C@@H]2Cn3c(ccc(-c4ccccc4F)c3=O)[C@@H]21 | nt | nt | -0.3
COc1ccc(S(=O)(=O)Nc2ccc3c(c2)C(=O)N([C@@H](C)CO)C[C@@H](C)[C@@H](CN(C)C(=O)CCCN(C)C)OCCCC[C@H](C)O3)cc1 | -0.2 | nt | 0.0
Cc1ccc2nc(SC(C)C(=O)N3CCCCC3)[nH]c2c1 (stereo not drawn) | 0.0 | -0.9 | -4.1
